These results are taken from PubChem BioAssay (EPA / NIEHS).

Records with an inconclusive call do not appear. Activity calls are given as the source filed them. The calls were made as follows: active = hit-call score of the fitted dose curve at least 0.9, where 1 is the maximum; inconclusive = response in the unintended direction; inactive = score below 0.9.

Assay [1] is described as follows: TOX21_p53_BLA_p2_viability: Viability Assessment in the Tox21 HCT-116 p53 Agonism Beta-lactamase Assay, Phase 2 (AID 2283591).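 Also: actives lower the ATP signal meaning cytotoxicity.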 The gist of the method:
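Cytotoxicity readout: CellTiter-Glo ATP luminescence, 30 min at room temperature, after the beta-lactamase read. Cells were HCT116 exposed 16 h at 37C to compounds pin-transferred at 217-fold dilution from DMSO stocks.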

Assay [2] concerns the target Cellular tumor antigen p53 (Homo sapiens) (UniProt P04637). Put plainly: TOX21_p53_BLA_p2_ratio: Tox21 HCT-116 p53 Agonism Beta-lactamase Assay, Ratio, Phase 2 (AID 2283592). The gist of the method: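 First, HCT116 reporter cells settle for 5 h at 37C. Next, DMSO compound solutions are pinned in (217-fold dilution) and left 16 h. Finally, CCF4-AM substrate is loaded 2 h at room temperature and the 460/530 nm ratio read.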

For assay [3] the target is unchanged. Put plainly: TOX21_p53_BLA_p3_ratio: Tox21 HCT-116 p53 Agonism Beta-lactamase Assay, Ratio, Phase 3 (AID 2283596). An outline of the steps:
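Cells were seeded at 4000/well, rested 5 h at 37C, then dosed with DMSO compound solutions (217-fold dilution) for 16 h. CCF4-AM substrate was loaded for 2 h at room temperature, and the 460/530 nm emission ratio was fitted for gain of signal versus DMSO.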

Assay [4] in a line: TOX21_p53_BLA_p4_viability: Viability Assessment in the Tox21 HCT-116 p53 Agonism Beta-lactamase Assay, Phase 4 (AID 2283597).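 Also: hits lower the luminescence signal meaning cytotoxicity.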 An outline of the steps:
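4000 HCT116 cells per well; 5 h attachment; compounds from DMSO, 217-fold dilution; 16 h at 37C. Then CCF4-AM, 2 h RT, followed by CellTiter-Glo, 30 min RT, luminescence. Decrease = cytotoxicity.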

For assay [5], the target named is Cellular tumor antigen p53 (Homo sapiens) (UniProt P04637). The assay is described as follows: TOX21_p53_BLA_p5_ratio: Tox21 HCT-116 p53 Agonism Beta-lactamase Assay, Ratio, Phase 5 (AID 2283599). The gist of the method:
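Beta-lactamase reporter ratio (blue 460 nm over green 530 nm, 405 nm excitation) after 2 h CCF4-AM loading, in HCT-116 cells exposed 16 h at 37 C to compounds pinned at 217-fold dilution. Increases relative to DMSO baseline scored.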

The nature of assay [6]: TOX21_p53_BLA_p5_viability: Viability Assessment in the Tox21 HCT-116 p53 Agonism Beta-lactamase Assay, Phase 5 (AID 2283600). The gist of the method:
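Decreased CellTiter-Glo luminescence denotes lost viability. Exposure: 16 h at 37C, 5% CO2, with compounds from DMSO stocks diluted 217-fold in wells of 4000 cells.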

In assay [7] the target is Cellular tumor antigen p53 (Homo sapiens) (UniProt P04637). Put plainly: TOX21_p53_BLA_p4_ratio: Tox21 HCT-116 p53 Agonism Beta-lactamase Assay, Ratio, Phase 4 (AID 2283601). The gist of the method:
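Signal is the blue/green (460nm/530nm) ratio of cleaved versus uncleaved CCF4-AM substrate, read after 2 h substrate loading. Cells were HCT116 carrying the p53-responsive beta-lactamase reporter, dosed 16 h at 37C, 5% CO2; CellTiter-Glo measured in parallel.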

Sequence of Cellular tumor antigen p53 (Homo sapiens) (P04637 whole entry, looked up): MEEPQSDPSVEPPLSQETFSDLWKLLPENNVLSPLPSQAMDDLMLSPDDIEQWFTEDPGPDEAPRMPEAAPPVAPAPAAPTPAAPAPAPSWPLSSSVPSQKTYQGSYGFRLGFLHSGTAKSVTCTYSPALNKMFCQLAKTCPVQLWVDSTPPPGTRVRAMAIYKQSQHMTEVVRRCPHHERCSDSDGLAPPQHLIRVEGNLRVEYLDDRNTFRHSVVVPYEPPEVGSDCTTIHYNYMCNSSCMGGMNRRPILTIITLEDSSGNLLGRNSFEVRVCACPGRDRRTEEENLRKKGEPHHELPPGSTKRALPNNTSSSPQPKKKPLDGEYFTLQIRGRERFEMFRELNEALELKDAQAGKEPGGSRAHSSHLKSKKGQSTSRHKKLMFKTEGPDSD

As for `Nc1cc(Cl)c([N+](=O)[O-])cc1O`, the call in assay [1], in assay [2], in assay [3], in assay [4], in assay [5] and in assay [6] was inactive. The result in assay [7] was inactive.

By AC50 is commonly meant the concentration at which the activity in the assay is half-maximal. For the compound `CCc1ccc2c(c1)N(CC(C)CN(C)C)c1ccccc1S2` (configuration not stated), the results for the half-maximal activity concentration (AC50) in assay [1] and in assay [4] were 38.7 µM (active) and 36.2 µM (active), respectively. For the same compound, the result in assay [2], in assay [3], in assay [5], in assay [6] and in assay [7] was inactive.

Regarding `C[C@@H]1NC(=O)[C@@H](N)CNC(=O)[C@H](C2CCNC(N)=N2)NC(=O)/C(=C/NC(N)=O)NC(=O)[C@H](CNC(=O)C[C@@H](N)CCCN)NC1=O` (some centres not stated), the compound was called inactive in assay [1], in assay [2], in assay [3], in assay [4], in assay [5] and in assay [6]. Moreover, the result in assay [7] was inactive.

Regarding `CC(C)Nc1ccccc1`, the call in assay [1], in assay [2], in assay [3], in assay [4], in assay [5] and in assay [6] was inactive. Also, the result in assay [7] was inactive.

Regarding `Cc1cc(C(C)(C)C)c(O)c(C)c1CC1=NCCN1`, the call in assay [1], in assay [2], in assay [3], in assay [4], in assay [5] and in assay [6] was inactive. Further, the outcome in assay [7] was inactive.

As for `O=CC(=O)c1ccccc1`, the call in assay [1], in assay [2], in assay [3], in assay [4], in assay [5] and in assay [6] was inactive. Further, in assay [7], the result was inactive.

Regarding `CC1(O)CCC(C(C)(C)O)CC1` (configuration not stated), the compound was classed as inactive in assay [1], in assay [2], in assay [3], in assay [4], in assay [5] and in assay [6]. Besides, the outcome in assay [7] was inactive.

As for `CCC(=O)O[C@H]1CC[C@H]2[C@@H]3CCc4cc(O)ccc4[C@H]3CC[C@]12C`, the outcome in assay [1], in assay [2], in assay [3], in assay [5], in assay [6] and in assay [7] was inactive. Besides, in assay [4], the AC50 is 37.2 µM (active).

Regarding `O=C(Cn1ccnc1[N+](=O)[O-])NCCO`, the result in assay [1], in assay [2], in assay [3], in assay [4], in assay [5] and in assay [6] was inactive. The result in assay [7] was inactive.

Take `NS(=O)(=O)c1cc2c(cc1Cl)NC=NS2(=O)=O`: the compound was called inactive in assay [1], in assay [2], in assay [3], in assay [4], in assay [5] and in assay [6]. In addition, in assay [7], the outcome was inactive.

Consider `CN(C)CC/C=C1\c2ccccc2Sc2ccc(Cl)cc21`, for which the outcome in assay [1], in assay [3], in assay [5] and in assay [6] was inactive. Further, the half-maximal activity concentration (AC50) in assay [2] was 33.1 µM (active); in assay [4], 35.7 µM (active); in assay [7] it was 21.9 µM (active).

For `O=C1O[C@H](CO)[C@@H](O)[C@H](O)[C@H]1O`, the compound was called inactive in assay [1], in assay [2], in assay [3], in assay [4], in assay [5] and in assay [6]. Besides, in assay [7], the result was inactive.

With `CC(=O)OC[C@H]1O[C@@H](n2ncc(=O)[nH]c2=O)[C@H](OC(C)=O)[C@@H]1OC(C)=O`, the compound was called inactive in assay [1], in assay [4] and in assay [6]. Also, the concentration at half-maximal activity (AC50) in assay [2] was 2.04 µM (active); in assay [3], 3.15 µM (active); in assay [5] it was 2.02 µM (active); in assay [7], 2.61 µM (active).

For the compound `COc1ccc(OC)c(C(O)CNC(=O)CN)c1` (configuration not stated), the compound was classed as inactive in assay [1], in assay [2], in assay [3], in assay [4], in assay [5] and in assay [6]. Also, in assay [7], the outcome was inactive.

Take `CCCCC1C(=O)N(c2ccccc2)N(c2ccc(O)cc2)C1=O` (configuration not stated): the half-maximal activity concentration (AC50) was 19 µM (active) in assay [1], 15.8 µM (active) in assay [2], 17 µM (active) in assay [4] and 15.4 µM (active) in assay [5]. In addition, the result in assay [3], in assay [6] and in assay [7] was inactive.

Consider `C[C@H]1[C@@H](OC(=O)CCC(=O)O)O[C@@H]2OC3(C)CC[C@H]4[C@H](C)CC[C@@H]1[C@@]24OO3`, for which the outcome in assay [1], in assay [2], in assay [3], in assay [4], in assay [5] and in assay [6] was inactive. The result in assay [7] was inactive.

Consider `O=C(Nc1ccc(S(=O)(=O)N2CCOCC2)cc1)c1cc(Cl)ccc1NS(=O)(=O)c1ccc(Cl)s1`, for which the outcome in assay [1], in assay [2], in assay [3] and in assay [6] was inactive. The concentration at half-maximal activity (AC50) in assay [4] was 22 µM (active); in assay [5] it was 21.7 µM (active); in assay [7], 36.5 µM (active).

On to `Brc1c2ccccc2cc2ccccc12`, for which the outcome in assay [1], in assay [2], in assay [3], in assay [4], in assay [5] and in assay [6] was inactive. For the same compound, the outcome in assay [7] was inactive.

Turning to `CC(CN(C)C)C(C)(O)Cc1ccc(Cl)cc1` (configuration not stated), the compound was called inactive in assay [1], in assay [2], in assay [3], in assay [4], in assay [5] and in assay [6]. Besides, the outcome in assay [7] was inactive.

For `OCc1ccccn1`, the result in assay [1], in assay [2], in assay [3], in assay [4], in assay [5] and in assay [6] was inactive. Moreover, the outcome in assay [7] was inactive.

For the compound `CCN(Cc1ccccc1)c1ccccc1`, the outcome in assay [1], in assay [2], in assay [3], in assay [4], in assay [5] and in assay [6] was inactive. Besides, the result in assay [7] was inactive.

As for `CC1=C2[C@H](/C=C(\C)C(=O)O)CC[C@@H](C)[C@H]2CC1`, the compound was called inactive in assay [1], in assay [2], in assay [3], in assay [4], in assay [5] and in assay [6]. Besides, the outcome in assay [7] was inactive.

Turning to `CC(C)NCC(O)COc1ccc(COCCOC(C)C)cc1` (configuration not stated), the compound was classed as inactive in assay [1], in assay [2], in assay [3], in assay [4], in assay [5] and in assay [6]. Further, the outcome in assay [7] was inactive.

As for `CS(=O)(=O)c1ccc([C@@H](O)[C@@H](CO)NC(=O)C(Cl)Cl)cc1`, the result in assay [1], in assay [2], in assay [3], in assay [4], in assay [5] and in assay [6] was inactive. In assay [7], the outcome was inactive.

For `O=C1CCc2ccc(OCCCCN3CCN(c4cccc(Cl)c4Cl)CC3)cc2N1`, the call in assay [1], in assay [2], in assay [3], in assay [4], in assay [5] and in assay [7] was inactive. For the same compound, in assay [6], the AC50 was 23 µM (active).

In the case of `NC(=O)c1ncn([C@@H]2O[C@H](CO)[C@@H](O)[C@H]2O)c1O`, the compound was called inactive in assay [1], in assay [2], in assay [3], in assay [4], in assay [5] and in assay [6]. Besides, in assay [7], the outcome was inactive.
